For eleven molecules, Percent Effect results are on record in ChEMBL document CHEMBL3988442, “University of Dundee, Small-Polar-MMV Screening Library” (2021).

Structures are written as SMILES. For some of these results: Measured potencies and affinities stand elsewhere.

Common to all, as to set-up: scale not given: direction of the effect not stated beside the values
The target in assay [1] is Protein translocase subunit SecA (Escherichia coli (strain K12)) (UniProt P10408). In words: Assay to Identify E. coli SecA ATPase Inhibitors. It counts as functional. Conditions: 30 µM.
Sequence of Protein translocase subunit SecA (Escherichia coli (strain K12)) (P10408 whole entry): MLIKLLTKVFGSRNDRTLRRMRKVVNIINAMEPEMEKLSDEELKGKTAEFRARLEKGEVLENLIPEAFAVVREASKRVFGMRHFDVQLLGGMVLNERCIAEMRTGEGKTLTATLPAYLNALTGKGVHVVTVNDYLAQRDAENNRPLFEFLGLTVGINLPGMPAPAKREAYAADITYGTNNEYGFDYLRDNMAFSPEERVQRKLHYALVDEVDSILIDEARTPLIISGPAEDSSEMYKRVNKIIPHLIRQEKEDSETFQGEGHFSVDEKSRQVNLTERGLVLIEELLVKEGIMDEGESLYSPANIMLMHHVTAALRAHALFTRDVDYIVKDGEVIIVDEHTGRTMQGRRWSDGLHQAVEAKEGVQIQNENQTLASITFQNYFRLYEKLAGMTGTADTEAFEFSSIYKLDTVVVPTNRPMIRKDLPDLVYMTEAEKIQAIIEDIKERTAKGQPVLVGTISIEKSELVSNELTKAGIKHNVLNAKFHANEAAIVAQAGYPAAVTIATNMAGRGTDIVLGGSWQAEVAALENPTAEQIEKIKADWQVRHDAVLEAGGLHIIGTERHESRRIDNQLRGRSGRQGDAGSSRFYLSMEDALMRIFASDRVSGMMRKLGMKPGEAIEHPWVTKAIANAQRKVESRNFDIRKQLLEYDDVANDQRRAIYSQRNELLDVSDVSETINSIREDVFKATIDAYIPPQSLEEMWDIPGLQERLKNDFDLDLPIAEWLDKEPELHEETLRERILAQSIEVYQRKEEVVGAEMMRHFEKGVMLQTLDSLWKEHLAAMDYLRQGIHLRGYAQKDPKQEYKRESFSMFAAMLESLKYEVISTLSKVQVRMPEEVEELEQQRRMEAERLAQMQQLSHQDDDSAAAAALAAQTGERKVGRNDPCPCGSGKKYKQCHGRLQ
Assay [2] deals with T1, Ubiquitin-activating enzyme e1, putative (Leishmania donovani (strain BPK282A1)) (UniProt E9BSI1).
T1 sequence (whole entry): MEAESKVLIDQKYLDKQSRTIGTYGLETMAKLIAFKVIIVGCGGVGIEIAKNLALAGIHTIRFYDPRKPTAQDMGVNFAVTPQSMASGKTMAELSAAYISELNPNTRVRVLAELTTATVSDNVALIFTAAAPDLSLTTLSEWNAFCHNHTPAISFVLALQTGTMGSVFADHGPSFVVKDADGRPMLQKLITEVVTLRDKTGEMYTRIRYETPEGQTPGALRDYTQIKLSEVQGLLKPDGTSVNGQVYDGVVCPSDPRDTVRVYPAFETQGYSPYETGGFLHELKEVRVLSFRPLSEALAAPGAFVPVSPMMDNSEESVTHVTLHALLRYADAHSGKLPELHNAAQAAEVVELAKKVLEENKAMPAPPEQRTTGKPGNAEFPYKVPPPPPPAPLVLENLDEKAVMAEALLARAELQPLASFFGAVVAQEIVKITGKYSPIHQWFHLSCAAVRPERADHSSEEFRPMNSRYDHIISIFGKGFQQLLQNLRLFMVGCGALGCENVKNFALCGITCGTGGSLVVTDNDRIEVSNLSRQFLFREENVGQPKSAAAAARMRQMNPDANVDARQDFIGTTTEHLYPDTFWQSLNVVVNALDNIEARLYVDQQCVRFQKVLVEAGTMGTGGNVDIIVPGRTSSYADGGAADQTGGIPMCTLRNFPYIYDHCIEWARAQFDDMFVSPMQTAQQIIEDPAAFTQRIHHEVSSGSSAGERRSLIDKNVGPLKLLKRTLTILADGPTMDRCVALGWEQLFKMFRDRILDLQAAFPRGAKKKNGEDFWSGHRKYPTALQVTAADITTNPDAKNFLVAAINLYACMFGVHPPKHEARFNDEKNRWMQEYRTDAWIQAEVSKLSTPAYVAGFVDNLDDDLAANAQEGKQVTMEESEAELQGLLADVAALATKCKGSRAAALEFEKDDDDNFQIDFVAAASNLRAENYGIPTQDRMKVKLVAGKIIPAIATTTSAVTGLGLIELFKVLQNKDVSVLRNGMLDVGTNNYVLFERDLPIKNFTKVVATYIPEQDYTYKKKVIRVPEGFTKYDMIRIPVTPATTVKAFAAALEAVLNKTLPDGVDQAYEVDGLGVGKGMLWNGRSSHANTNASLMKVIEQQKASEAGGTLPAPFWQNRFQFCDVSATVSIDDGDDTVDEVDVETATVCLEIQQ
In words: Leishmania donovani Ubiquitin Activating Enzyme (LdE1). The assay is classed as functional. The settings on record: 30 µM.

Assay [3] addresses AMP-activated protein kinase, AMPK (Homo sapiens) (UniProt P54646+O43741+P54619+Q9UGJ0+Q9Y478+Q13131+Q9UGI9). As to the kind of experiment: AMP-dependent Kinase enzyme assay. An in vitro enzyme assay that detects ADP turnover that is directly proportional to AMPK activity. This uses naive AMPK that is activated during the assay with MK-8722. It counts as functional. The settings on record: 30 µM.

Assay [4] has as its target Sialic acid-binding Ig-like lectin 9 (Homo sapiens) (UniProt Q9Y336). In words: Hs-Siglec9 ALPHAscreen SOP 20170721. The settings on record: 10 µM.
The test system of assay [5] is Trypanosoma cruzi. In words: Trypanosoma cruzi phosphomannomutase and mannose-1-phosphate guanylyltransferase assay. The assay is classed as functional. The settings on record: 10 µM.
For assay [6], the target named is T2, Arginase-2, mitochondrial (Homo sapiens) (UniProt P78540).
T2 sequence (whole entry): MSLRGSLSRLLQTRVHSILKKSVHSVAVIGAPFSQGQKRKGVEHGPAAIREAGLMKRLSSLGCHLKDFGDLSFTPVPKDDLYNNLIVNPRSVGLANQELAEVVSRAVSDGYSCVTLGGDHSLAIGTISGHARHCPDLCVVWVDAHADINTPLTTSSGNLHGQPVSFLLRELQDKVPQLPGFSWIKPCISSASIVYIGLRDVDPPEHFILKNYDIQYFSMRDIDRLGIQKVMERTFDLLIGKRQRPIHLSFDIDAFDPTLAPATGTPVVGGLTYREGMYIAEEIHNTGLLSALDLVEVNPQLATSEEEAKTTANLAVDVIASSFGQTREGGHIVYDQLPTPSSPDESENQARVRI
In words: in vitro enzyme assay to detect the production of urea directly proportional to the activity of Arginase II. Note: in the data most compounds retested in dose-response had high values. The assay is classed as functional. The settings on record: 33.3 µM.

Assay [7] has as its target T3, Proteasome subunit beta (Trypanosoma cruzi) (UniProt O96673).
T3 sequence (whole entry): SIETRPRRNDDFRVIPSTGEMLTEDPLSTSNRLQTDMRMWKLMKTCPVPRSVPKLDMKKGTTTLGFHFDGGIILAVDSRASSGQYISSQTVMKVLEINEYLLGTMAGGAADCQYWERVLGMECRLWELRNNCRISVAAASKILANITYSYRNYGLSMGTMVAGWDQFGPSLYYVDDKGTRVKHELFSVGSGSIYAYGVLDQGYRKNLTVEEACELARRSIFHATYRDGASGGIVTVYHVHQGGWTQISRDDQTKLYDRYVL
In words: Trypanosoma cruzi proteasome chymotrypsin-like activity (TcProtChymo) assay. Note: in the data most compounds retested in dose-response had high values. It counts as functional. Conditions: 9.37 µM.

For assay [8], the species on record is Homo sapiens. As to the kind of experiment: To identify inhibition of the IFN signalling (Jak-Stat) pathway via expression of an eGFP reporter gene under the control of an IFN-stimulated response element (ISRE) containing MxA promoter. It counts as functional. The settings on record: 30 µM. On the technique in general: Reporter assays use an easily measured gene product as a stand-in for the process of interest.

The target of assay [9] is T4, Tyrosyl-tRNA synthetase, putative (Trypanosoma cruzi (strain CL Brener)) (UniProt Q4DSP6).
T4 sequence (whole entry): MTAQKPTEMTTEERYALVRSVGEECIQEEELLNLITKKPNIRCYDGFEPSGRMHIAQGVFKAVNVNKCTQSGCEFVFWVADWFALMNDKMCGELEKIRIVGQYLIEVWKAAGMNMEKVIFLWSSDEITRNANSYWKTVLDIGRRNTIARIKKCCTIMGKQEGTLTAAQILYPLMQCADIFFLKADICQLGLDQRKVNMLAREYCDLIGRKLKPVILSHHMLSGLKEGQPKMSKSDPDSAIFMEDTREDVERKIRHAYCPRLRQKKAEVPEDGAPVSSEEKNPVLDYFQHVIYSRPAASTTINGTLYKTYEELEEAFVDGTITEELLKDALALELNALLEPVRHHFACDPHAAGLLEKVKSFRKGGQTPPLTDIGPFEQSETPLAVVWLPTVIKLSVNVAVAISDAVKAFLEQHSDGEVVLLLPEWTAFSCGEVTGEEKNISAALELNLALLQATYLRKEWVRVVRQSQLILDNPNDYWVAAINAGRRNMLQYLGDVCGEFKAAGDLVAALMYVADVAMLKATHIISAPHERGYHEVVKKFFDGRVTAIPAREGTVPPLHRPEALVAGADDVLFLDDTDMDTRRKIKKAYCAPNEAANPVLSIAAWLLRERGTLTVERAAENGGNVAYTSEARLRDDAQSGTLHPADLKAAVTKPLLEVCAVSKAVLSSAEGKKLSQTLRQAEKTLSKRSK
In words: Trypanosoma cruzi tyrosyl tRNA synthetase (TcYRS) _High Tyrosine SOP. Note: in the data most compounds retested in dose-response had high values. It counts as functional. Conditions: 30 µM.

Assay [10] deals with T4, Tyrosyl-tRNA synthetase, putative (Trypanosoma cruzi (strain CL Brener)). In words: Trypanosoma cruzi tyrosyl tRNA synthetase (TcYRS) SOP. The assay is classed as functional. The settings on record: 30 µM.
The target in assay [11] is Chromo domain-containing protein 1 (Saccharomyces cerevisiae (strain ATCC 204508 / S288c) (Baker's yeast)) (UniProt P32657). In words: ScCHD-1 Enzyme Inhibition Assay. Note: in the data most compounds retested in dose-response had high values. The assay is classed as functional. The settings on record: 30 µM.
Sequence of Chromo domain-containing protein 1 (Saccharomyces cerevisiae (strain ATCC 204508 / S288c) (Baker's yeast)) (P32657 whole entry, the tested form may be a part): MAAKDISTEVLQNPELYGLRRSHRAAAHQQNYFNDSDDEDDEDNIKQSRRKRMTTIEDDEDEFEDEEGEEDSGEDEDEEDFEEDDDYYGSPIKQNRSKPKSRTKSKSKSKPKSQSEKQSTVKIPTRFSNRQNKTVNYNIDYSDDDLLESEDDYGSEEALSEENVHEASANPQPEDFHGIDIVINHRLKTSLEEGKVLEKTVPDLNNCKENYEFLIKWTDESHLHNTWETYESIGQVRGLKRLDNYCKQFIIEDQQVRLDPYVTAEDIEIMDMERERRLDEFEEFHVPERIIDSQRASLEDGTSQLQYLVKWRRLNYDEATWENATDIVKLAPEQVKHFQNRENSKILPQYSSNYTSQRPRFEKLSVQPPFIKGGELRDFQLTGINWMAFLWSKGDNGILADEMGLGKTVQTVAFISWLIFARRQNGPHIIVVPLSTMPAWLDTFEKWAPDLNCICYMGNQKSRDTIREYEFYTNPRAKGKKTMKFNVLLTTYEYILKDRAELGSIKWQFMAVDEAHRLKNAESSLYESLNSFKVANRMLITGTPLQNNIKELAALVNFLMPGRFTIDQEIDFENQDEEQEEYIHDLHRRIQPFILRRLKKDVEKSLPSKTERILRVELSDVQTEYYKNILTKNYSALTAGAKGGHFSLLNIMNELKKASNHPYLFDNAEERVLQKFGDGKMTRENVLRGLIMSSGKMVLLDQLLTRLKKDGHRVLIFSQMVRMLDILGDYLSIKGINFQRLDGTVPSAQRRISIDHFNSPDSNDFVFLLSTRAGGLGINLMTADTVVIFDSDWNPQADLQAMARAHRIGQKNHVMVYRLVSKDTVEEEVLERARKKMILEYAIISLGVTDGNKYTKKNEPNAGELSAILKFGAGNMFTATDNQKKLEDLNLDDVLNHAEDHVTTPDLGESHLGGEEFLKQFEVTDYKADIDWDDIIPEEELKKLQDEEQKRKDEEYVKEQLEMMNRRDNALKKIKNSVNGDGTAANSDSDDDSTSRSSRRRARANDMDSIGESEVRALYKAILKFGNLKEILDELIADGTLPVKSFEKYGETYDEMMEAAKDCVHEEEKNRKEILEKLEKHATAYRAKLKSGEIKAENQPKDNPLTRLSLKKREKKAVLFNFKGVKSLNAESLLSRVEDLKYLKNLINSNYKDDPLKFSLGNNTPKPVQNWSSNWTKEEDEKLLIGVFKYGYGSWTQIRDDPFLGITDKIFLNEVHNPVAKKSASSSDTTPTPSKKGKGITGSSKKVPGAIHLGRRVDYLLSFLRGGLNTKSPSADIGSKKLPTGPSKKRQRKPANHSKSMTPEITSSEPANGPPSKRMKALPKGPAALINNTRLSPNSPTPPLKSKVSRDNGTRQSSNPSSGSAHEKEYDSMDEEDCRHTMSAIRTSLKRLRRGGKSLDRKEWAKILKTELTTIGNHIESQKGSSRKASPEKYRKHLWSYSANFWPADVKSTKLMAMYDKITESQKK

Sequence of Sialic acid-binding Ig-like lectin 9 (Homo sapiens) (Q9Y336 whole entry): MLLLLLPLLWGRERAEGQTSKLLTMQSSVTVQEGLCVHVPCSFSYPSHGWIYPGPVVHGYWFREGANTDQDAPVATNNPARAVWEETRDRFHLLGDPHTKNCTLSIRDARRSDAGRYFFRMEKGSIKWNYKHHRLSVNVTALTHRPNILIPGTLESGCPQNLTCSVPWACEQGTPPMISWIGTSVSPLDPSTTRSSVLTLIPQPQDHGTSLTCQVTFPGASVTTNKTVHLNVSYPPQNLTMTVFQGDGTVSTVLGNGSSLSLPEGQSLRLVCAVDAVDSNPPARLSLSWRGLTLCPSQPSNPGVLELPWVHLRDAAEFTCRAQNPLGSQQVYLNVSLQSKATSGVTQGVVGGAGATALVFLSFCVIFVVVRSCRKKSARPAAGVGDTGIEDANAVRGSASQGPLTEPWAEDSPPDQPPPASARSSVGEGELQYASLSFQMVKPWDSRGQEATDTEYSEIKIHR

On to `O=C(Cc1ccccc1)N1CCC2(CC(=O)N(c3cccc(F)c3)C2)C1` (stereo unspecified), for which the Percent Effect in assay [1] is -5.5%; in [2], 2.7%; in assay [3], -5.09%; in assay [4], -3.6%; in assay [5], -1.86%; in assay [6], 1.74%. Moreover, the Percent Effect in [7] was 6.09%; in assay [8] it was -6.6%; in [9], 3.23%; in assay [10], 3.7%; in [11], 2.85%.

Take `CCCOCC(=O)NS(=O)(=O)c1ccc2c(c1)OCCCO2`: the Percent Effect in assay [1] is -8.22%; in [2], 0%; in assay [3], 0.981%; in assay [4], -3.65%; in assay [5] it was -6.07%; in [6], 0%. For the same molecule, the Percent Effect in [7] was -0.423%; in [8], 13.9%; in assay [9] it was -2.46%; in assay [10] it was -6.17%; in [11], 1.45%.

For the molecule `O=C1CCC2(CCN(Cc3nccs3)CC2)N1Cc1ccccc1`, the Percent Effect in assay [1] was -0.659%; in assay [2] it was 5.33%; in [3], 5.45%; in assay [4] it was 1.02%; in [5], -5.91%; in assay [6] it was 3.03%. For the same molecule, the Percent Effect is 10.8% in assay [7]; 5.84% in [8]; 5.32% in assay [9]; 11.5% in assay [10]; -0.585% in [11].

In the case of `Cc1cccc(C2(NC(=O)CCN3C(=O)CCC3=O)CCCC2)c1`, the Percent Effect in assay [1] was -5.83%; in assay [2], 12.7%; in assay [3], -1.51%; in [4], 8.26%; in assay [5], 0.85%; in [6] it was -2.28%. In addition, the Percent Effect in assay [7] was 4.83%; in [8], 0.0333%; in assay [9] it was 5.42%; in assay [10], 11.4%; in assay [11], -4.64%.

In the case of `Cc1ncccc1OC1(C(=O)NCCNc2ccccc2)CCNCC1`, the Percent Effect was -3.81% in assay [1]; 2.7% in [2]; -15.1% in [3]; 6.77% in [4]; 3.48% in [5]; -1.91% in assay [6]. In addition, the Percent Effect in assay [7] was 5.86%; in assay [8], 20.1%; in assay [9], 5.82%; in [10], 9.76%; in assay [11], -4.02%.

With `O=C(Cc1noc2ccccc12)N1CCCC1c1noc(C2CC2)n1` (stereo unspecified), the Percent Effect in assay [1] was 0.239%; in assay [2], -2.7%; in [3], -6.79%; in assay [4], 3.85%; in assay [5], -4.62%; in [6], 0%. The Percent Effect in assay [7] was 7.39%; in assay [8], 86.2%; in assay [9], 2.46%; in assay [10] it was -6.17%; in assay [11] it was 5.86%.

As for `Cc1nc(CN2CCCC2c2ccsc2)nc2ccccc12` (stereo unspecified), the Percent Effect is -1.18% in assay [1]; -16.5% in assay [2]; 3.32% in [3]; 2.94% in assay [4]; 4% in assay [5]; 7.1% in assay [6]. In addition, the Percent Effect in assay [7] was 13.6%; in [8], 23.7%; in assay [9], 9.38%; in assay [10] it was 27.9%; in assay [11], 4.99%.

`C=Cn1ncc(CN2C[C@@H]3CCCN3C[C@H]2CCSC)c1C`: the Percent Effect in [1] is -0.255%; in assay [2] it was 1.35%; in [3], 5.26%; in assay [4], 9.13%; in assay [5] it was 4.94%; in [6], -1.16%. Also, the Percent Effect in assay [7] is 9.36%; in assay [8], 15.9%; in [9], 1.07%; in assay [10], 1.3%; in assay [11] it was -6.62%.

`CC(C)CCn1[nH]c(CNc2ccccc2)nc1=O`: the Percent Effect in [1] is -2.4%; in [2], 2.63%; in assay [3], 4.53%; in assay [4] it was 4.24%; in assay [5] it was -9.06%; in assay [6], 2.37%. For the same molecule, the Percent Effect in [7] was found to be 16.2%; in assay [8], 2.77%; in [9], 2.13%; in assay [10], 2.6%; in assay [11], 4.81%.

In the case of `CC(=O)NCC(=O)N1CCOC2(CCCN(c3cccnc3)C2)C1` (stereo unspecified), the Percent Effect in assay [1] was -5.02%; in assay [2], 2.7%; in assay [3], -2.24%; in assay [4] it was 1.82%; in assay [5] it was -6.05%; in assay [6] it was 0.833%. Further, the Percent Effect in assay [7] is 15.3%; in assay [8], 7.03%; in assay [9] it was 8.91%; in [10], 6.1%; in [11] it was -2.32%.

On to `Cc1[nH]ccc1C(=O)N1CCC(c2nnc(Cn3cccn3)n2C)CC1`, for which the Percent Effect in assay [1] was -2.68%; in assay [2], 2.74%; in assay [3], -3.04%; in assay [4], 10.2%; in [5], 2.98%; in [6], 1.6%. In addition, the Percent Effect in assay [7] is 6.42%; in [8], -10.2%; in assay [9] it was 5.21%; in assay [10], 13.6%; in [11], 1.58%.
